Screening data as filed in PubChem BioAssay.
Most compounds without a hit are left out; they make up all but 5.9% or so of the library.
KB-V1 cytotox: kills drug-selected multidrug resistant KB-V1 cells. KB-V1 MDR cells viability, CellTiter-Glo, 72 h. Potency, µM (top dose mostly 46.1 µM), usual class: cytotoxic. 400,000 compounds, 3.4% hits. AID 1347076; note: % is set by controls: 0 for no effect and ±100 for the full control effect; nearly all actives have a fitted effect of over 60% in size
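Potencies derive from concentration-effect curves fitted to normalized luminescence (CellTiter-Glo) of KB-V1 cells treated for 72 h at 37 degrees C in phenol-red-free DMEM containing 10% FBS.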
ATXN viability: viability counter-screen for ATXN expression inhibitors; Potency, µM (highest dose often 56.7 µM), usual class: cytotoxic; 400,000 compounds, 0.49% hits; S2 cells (HEK-293 line with an ATXN2-luciferase reporter) viability, CellTiter-Fluor protease fluorescence, 24 h; note: nearly all actives have a fitted effect of over 40% in size
HepG2 viability: kills HepG2 cells in TGF-b inhibitor counter-screen | HepG2 CAGA-GFP viability, ATP luminescence, 18 h | Potency, µM (highest dose often 46.1 µM), for the others: at the highest dose activity change, negative = cytotoxicity, actives largely listed as cytotoxic | 410,000 compounds, 0.76% hits | AID 588856
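CellTiter-Glo luminescence gave cytotoxicity after 18 hours at 37 degrees C. The cells were HepG2 CAGA-GFP in 1% FBS DMEM, stimulated with 500 pg/mL TGF-beta after compound addition. %Activity was normalised to no-cell wells (complete cell-killing) and DMSO (no toxicity), and curves were fitted and classified.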
TGFb inhibitor: blocks TGF-b signaling; HepG2 CAGA-GFP TGF-b/SMAD3 reporter, GFP fluorescence, 18 h; TGF-beta stimulated, 500 pg/mL final; Potency, µM (highest dose often 46.1 µM), for inactives: at the top dose activity, negative = inhibition, usual class: inhibitors; 410,000 compounds, 1.2% hits; note: % is set by controls: 0 for no effect and ±100 for the full control effect; nearly all actives have a fitted effect of over 65% in size
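GFP signal (ex488/em500-530) from TGF-beta-stimulated HEPG2 CAGA-GFP cells, 500 pg/mL final, 18 h at 37 degrees C in DMEM plus 1% FBS, normalized to unstimulated and DMSO-stimulated controls.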
KB-3-1 tox: KB-3-1 parental cell cytotoxicity; KB-3-1 viability, CellTiter-Glo ATP luminescence, 72 h; 400,000 compounds, 1.4% hits; Potency, µM (top dose mostly 46.1 µM), usual class: cytotoxic; AID 1347075; note: % is set by controls: 0 for no effect and ±100 for the full control effect; nearly all actives have a fitted effect of over 60% in size
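Here the drug-naive KB-3-1 line serves as comparator for MDR sub-line selectivity; cells received compound titrations, 72 h at 37 °C, then CellTiter-Glo readout.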
ATXN2 expr inh: reduces ATXN2 reporter expression in HEK-293 cells; Potency, µM (highest dose often 57 µM), without a hit: at the top dose activity change, negative = inhibition, usual class: inhibitors; HEK-293 ATXN2-luciferase reporter, luminescence, 24 h; 360,000 compounds, 0.72% hits; note: % is set by controls: 0 for no effect and ±100 for the full control effect; nearly all actives have a fitted effect of over 55% in size
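qHTS (up to 57 uM final) was run with 24 h compound exposure of reporter cells at 37 °C. Each well was multiplexed: SteadyGlo luminescence measured ATXN2-luciferase expression after a fluorogenic Gly-Phe-AFC viability readout (25 uM final).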
* marks the source's active call; other numbers are inactive results; i = inactive; ? = inconclusive; / = no result shown; [ ] = another dose, or the depositor's remark. Calls come from the whole dose curve; as a rule, active = well fitted curve in the direction sought with a large enough effect; inconclusive = small, poorly fitted or top-dose-only effect, or another doubt; inactive = no such curve, though single readings can be large; an effect the other way counts as inactive or inconclusive. Potency is the fitted concentration of half-maximal effect.

SMILES	KB-V1 cytotox	ATXN viability	HepG2 viability	TGFb inhibitor	KB-3-1 tox	ATXN2 expr inh
COc1ccccc1C(=O)N(Cc1ccccc1)c1ccc(C)cc1	?	i	-18%	2%	?	-12%
Cc1cc(N=Nc2c(O)c3ccccc3[nH]c2=O)ccc1N=Nc1ccc(C(=O)N(C)C)cc1	i	i	-75%	13µM*	i	/
CCOC(=O)C1=C(C)NC(=O)NC1c1cccc(OC)c1OCc1ccccc1Cl (centres undefined)	13µM*	i	1%	14%	i	-17%
C/C(=N\NC(=O)c1cccc(Cl)c1)C1C(=O)c2ccccc2C1=O	9.2µM*	?	-80%	-25%	23µM*	55%
CC(=O)c1ccc(NC(=O)c2c3c(nc4ccccc24)C(=O)N(C2CCCCC2)C3)cc1	i	/	-1%	15%	i	/
COCCN(Cc1nnc(-c2cccs2)o1)C(=O)c1cccc(S(=O)(=O)N2CCOCC2)c1	i	i	8%	7%	i	12%
Cc1cc(NCC2CCCCC2)nc2ccccc12	9.2µM*	i	-51%	10%	i	-13%
CCNC(=O)c1c(C)oc2ncn(C)c(=O)c12	i	i	-9%	-3%	i	3%
CC(=O)NC(CCS(C)(=O)=O)C(=O)Nc1cccc(Cl)c1Cl (centres undefined)	i	i	-5%	-7%	i	6%
COc1ccc(C(=O)NCc2ccc(N3CCN(C(=O)OC(C)(C)C)CC3)cc2)cc1	0.73µM*	i	-33%	?	?	1%
Cc1cc(NC(=O)CSc2nc3ccccc3c(=O)n2C2CCCC2)no1	1.3µM*	?	1%	-25%	?	-19%
O=C(Nc1ccc(S(=O)(=O)N2CCc3ccccc32)cc1)c1ccc2c(c1)OCO2	5.2µM*	i	-10%	?	i	6%
OC[C@H]1O[C@@H](n2cnc3c2NC=NC[C@@H]3O)C[C@H]1O	/	/	/	/	/	-8%
COc1ccc(S(=O)(=O)Nc2cc3c4c(oc3c3ccccc23)CC(C)(C)CC4=O)cc1	?	?	-27%	-10%	?	-38%
COc1cc(-c2ccc3ncnc(NCCc4cnc[nH]4)c3c2)cc(OC)c1OC	i	/	/	/	i	/
O=C(O)c1ccccc1NCCc1ccccc1	/	i	/	/	/	44%
O=C(CNc1ccccc1)N/N=C/c1ccc([N+](=O)[O-])o1	?	i	11µM*	?	?	?
COc1ccc(NS(=O)(=O)c2ccc(N3CCOCC3)c(NC(=O)c3ccc(F)cc3)c2)cc1	?	i	-37%	-2%	?	-28%
COc1cccc(-c2cc(-c3cccnc3)nc(N)c2C#N)c1	i	i	11%	25%	i	/
CCOc1ccc(C2CC(=O)n3nc(-c4ccc(C)cc4)nc3S2)cc1OC (centres undefined)	i	i	-4%	2%	i	-7%
CN(C1CCCCC1)S(=O)(=O)c1ccc2c(c1)c(=O)c(C(=O)NCc1ccc(Cl)cc1)cn2C	i	i	-3%	-11%	i	-7%
COc1ccccc1C=Cc1ccnc2ccccc12	?	?	-28%	-4%	?	10%
Cc1ccc(C(=O)NCCc2cccc(Cl)c2)cc1[N+](=O)[O-]	16µM*	i	0%	-8%	i	7%
COc1cc(C(C)C)c(Oc2cnc(NC(CO)CO)nc2N)cc1I	/	/	/	/	/	24µM*
Cc1ccc(Nc2nnc(SCC(=O)Nc3cccnc3Cl)s2)cc1C	5.2µM*	i	-24%	?	i	12%
SMILES	KB-V1 cytotox	ATXN viability	HepG2 viability	TGFb inhibitor	KB-3-1 tox	ATXN2 expr inh
COc1ccc(OC)c(NC(=O)C2(C)CCN2Cc2ccsc2)c1 (centres undefined)	i	i	-3%	-8%	i	-14%
O=C(Nc1ccc(F)c(Cl)c1)Nc1csc2ccccc12	12µM*	i	13µM*	?	?	-35%
COc1ccc(C(=O)N2CCN(c3cccc(Cl)c3)CC2)cc1	21µM*	?	7%	2%	i	3%
COc1ccc(CN2CCN(C(=O)c3cccc(OC)c3OC)CC2)cc1OC	i	i	6%	28%	i	4%
COc1ccc(OC)c2c(/C=C/c3c[nH]c4ccccc34)ccnc12	?	/	-4%	?	4.1µM*	/
COc1ccc(OC)c(NC(=O)CSc2nnnn2-c2ccc3c(c2)OCO3)c1	?	i	-55%	-1%	?	8.9µM*
COc1cc(CNCCN2CCOCC2)ccc1OCc1ccc(Cl)cc1Cl	?	/	-101%	20µM*	?	?
O=C(NCc1ccncc1)[C@@H]1CCCN1C(=O)[C@H]1CCCN1C(=O)c1cccc(Cl)c1	i	i	/	/	i	-8%
O=C1/C(=C/c2cccnc2)SC(=S)N1Cc1ccco1	21µM*	i	-2%	-40%	13µM*	-19%
COc1cc(NC(=O)c2nn(C)c3c2COc2ccccc2-3)cc(OC)c1OC	/	/	-27%	-19%	/	/
Cc1cc(C)n(-c2nc3cc(Cl)ccc3nc2N2CCN(c3cccc(C)c3C)CC2)n1	i	i	7%	13%	i	14%
O=C(COc1cccc2c1CCN(Cc1ccc(Br)cc1)C2=O)NCc1ccco1	2.6µM*	i	-4%	?	?	-12%
Cc1cc(C(F)(F)F)n(-c2nc(C(=O)NN)cs2)n1	i	i	-10%	1%	i	6%
COc1cccc(-c2cnc3c(NC(C)=O)cc(-c4cc(OC)c(OC)c(OC)c4)cn23)c1	?	i	-38%	26%	i	7%
OC(COc1ccccc1)CN1CCN(C(c2ccccc2)c2ccccc2)CC1 (centres undefined)	?	i	-53%	14µM*	i	-26%
COc1cc(C(=O)N/N=C/c2ccsc2C)cc(OC)c1OC	0.58µM*	i	-3%	-2%	0.65µM*	-2%
CCOc1ccccc1N1CCN(Cc2ccc(OC)c(OC)c2OC)CC1	18µM*	i	-17%	?	i	-22%
COc1ccc(-c2cc(C3CCN(Cc4ccc([N+](=O)[O-])cc4)CC3)[nH]n2)cc1	i	i	16%	7%	i	-32%[11.3 µM]
